Measured values from PubChem BioAssay.
Values without a mark were called inactive. How the calls were made is not given here.

target: Pantothenate synthetase (Mycobacterium tuberculosis (strain ATCC 25618 / H37Rv)) (UniProt P9WIL5); test: Recombinant Mtb pantothenate synthetase (PanC) inhibitors, coupled enzyme, confirmatory (AID 375); conditions: coupled enzyme assay; at 10 µM, stronger effect = higher value;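 further: 0% = full reaction with vehicle and 100% = no enzyme background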
Sequence (P9WIL5 whole entry, looked up): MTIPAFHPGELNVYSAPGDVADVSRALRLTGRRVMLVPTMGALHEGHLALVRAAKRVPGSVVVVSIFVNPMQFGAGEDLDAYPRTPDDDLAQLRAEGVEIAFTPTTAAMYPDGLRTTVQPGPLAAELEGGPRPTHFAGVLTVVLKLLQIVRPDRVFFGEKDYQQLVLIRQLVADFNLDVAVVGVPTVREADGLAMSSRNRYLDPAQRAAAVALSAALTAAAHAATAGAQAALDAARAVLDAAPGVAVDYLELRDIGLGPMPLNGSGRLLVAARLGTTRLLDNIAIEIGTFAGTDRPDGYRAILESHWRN

| Structure (SMILES) | inhibition |
| --- | --- |
| Cc1ccn2cc(CCNC(=O)CC(C)(C)C)nc2c1 | 0% |
| Cc1cc(-n2c(C)cc(C(=O)CSc3nc4ccccc4c(=O)n3Cc3ccco3)c2C)no1 | 0% |
| CCn1c(SCc2cccc(C(F)(F)F)c2)nnc1-c1ccco1 | 0% |
| Cc1ccc(S(=O)(=O)C2(C(=O)N3CCCCCC3)CC2)cc1 | 0% |
| COc1cccc(-n2c(C)nc3c(cnn3-c3ccc(C)cc3)c2=O)c1 | 3% |
| COc1ccc(-c2nc3cc(NC(=O)Cc4ccc(OC)c(OC)c4)ccc3o2)cc1 | 0% |
| C=CCn1c(Cc2cccs2)nnc1SCC(=O)Nc1ccc(OC)c(OC)c1 | 0% |
| O=S(=O)(c1ccc(OCC(O)CN2CCC(Cc3ccccc3)CC2)cc1)N1CCOCC1 (centres undefined) | 1% |
| CC(C)(C)n1ncc2c(=O)n(CC(=O)NCc3ccccc3)cnc21 | 0% |
| Cc1ccc(NC(=O)c2ccc(NS(=O)(=O)c3c(C)noc3C)cc2)cc1C | 0% |
| COCCOC(=O)C1=C(N)OC2=C(C(=O)CC(C)(C)C2)C1c1cccnc1 (centres undefined) | 0% |
| CNC(=O)Oc1ccc2c(c1)[C@]1(C)CCN(C)[C@@H]1N2C | 4% |
| O=C(O)c1ccc(COc2ccc(Cl)cc2)o1 | 0% |
| COc1cc2c(=O)nc3n(c2cc1OC)C(c1ccccc1)N=C(N)N3 (centres undefined) | 0% |
| Cc1ccc(NS(=O)(=O)c2cn(C)cn2)cc1 | 5% |
| COc1ccc(NC(C)=O)cc1NC(=O)CN1CCN(c2ccccn2)CC1 | 0% |
| Cc1cc(NS(=O)(=O)Cc2ccccc2)cc(C)c1OCC(=O)N1CCOCC1 | 4% |
| Cc1nc(C)n(C(C)CC(=O)O)n1 (centres undefined) | 0% |
| CC1CCN(S(=O)(=O)c2ccc(NC(=O)CSc3nnnn3C)cc2)CC1 | 2% |
| CC(C)=CC(=O)N1CCCc2ccccc21 | 13% |

| Structure (SMILES) | inhibition |
| --- | --- |
| CCn1nnc(-c2ccccc2NC(=O)c2ccc(-n3cnnn3)cc2)n1 | 9% |
| c1ccc2ncc(-n3cnnn3)cc2c1 | 0% |
| O=C(Nc1ccc(OC(=O)c2ccco2)cc1)c1ccco1 | 7% |
| COC(=O)Cc1c(C)c2ccc(OCC(=O)N3CCOCC3)cc2oc1=O | 0% |
| CCc1nnc(NC(=O)C2CCN(c3nccc(C)n3)CC2)s1 | 8% |
| CCOC(=O)C1CCCN(C(=O)c2cc(=O)c3ccccc3o2)C1 (centres undefined) | 5% |
| CSc1cccc(NC(=O)C2CCN(S(C)(=O)=O)CC2)c1 | 0% |
| O=C(COC(=O)C12CC3CC(CC(C3)C1)C2)NCc1ccco1 | 0% |
| O=C(O)c1cccn2c(=O)c3ccccc3nc12 | 0% |
| COc1ccc(C2c3c(oc4ccccc4c3=O)C(=O)N2Cc2ccncc2)cc1OC (centres undefined) | 6% |
| Cc1ccc(Nc2nc(CSc3nnnn3C)cs2)cc1 | 0% |
| O=C(NCc1cccnc1)c1ccc(Cl)c(Cl)c1 | 0% |
| OC1(c2cccc(C(F)(F)F)c2)CCNCC1 | 4% |
| N#CCc1nc(CSc2nc3ccccc3s2)cs1 | 7% |
| COc1ccc2c(c1)n([O-])c1c([n+]2=O)CCC1 | 0% |
| O=C1c2ccccc2C(Nc2ccc(F)cc2F)N1CCN1CCOCC1 (centres undefined) | 0% |
| CCOC(=O)C1=C(C)NC(C)=C(C(=O)OCC)C1C(=O)OC1CCOC1=O (centres undefined) | 13% |
| CCOC(=O)c1sc(Nc2nc3c(OC)cccc3s2)nc1C | 1% |
| c1ccc(N=P(c2nc3ccccc3o2)(N2CCOCC2)N2CCOCC2)cc1 | 0% |
